Screening data deposited in PubChem by National Center for Advancing Translational Sciences (NCATS).
JMJD2A Tudor = qHTS Assay for Inhibitors of JMJD2A-Tudor Domain | Potency, µM (titrated, usually from 114 µM), for inactives: top-dose activity change, negative = inhibition, hits mostly inhibitors | 4.4% of 390,000 active | Lysine-specific demethylase 4A (Homo sapiens), O75164 | AlphaScreen JMJD2A-Tudor / H3K4me3 peptide binding | AID 504339, 2011; note: potency is the fitted concentration of half-maximal effect; % is set by controls: 0 for no effect and ±100 for the full control effect; nearly all actives have a fitted effect of over 50% in size
L3MBTL1 block = qHTS Assay for the Inhibitors of L3MBTL1 | Lethal(3)malignant brain tumor-like protein 1 (Homo sapiens), Q9Y468 | AlphaScreen L3MBTL1–H3K9me1 peptide binding | Potency, µM (top dose mostly 57.1 µM), for the others: at the top dose activity, negative = inhibition, hits mostly inhibitors | 0.66% of 230,000 active; note: potency is the fitted concentration of half-maximal effect; % is set by controls: 0 for no effect and ±100 for the full control effect; nearly all actives have a fitted effect of over 60% in size
Target sequence (Q9Y468 whole entry, looked up): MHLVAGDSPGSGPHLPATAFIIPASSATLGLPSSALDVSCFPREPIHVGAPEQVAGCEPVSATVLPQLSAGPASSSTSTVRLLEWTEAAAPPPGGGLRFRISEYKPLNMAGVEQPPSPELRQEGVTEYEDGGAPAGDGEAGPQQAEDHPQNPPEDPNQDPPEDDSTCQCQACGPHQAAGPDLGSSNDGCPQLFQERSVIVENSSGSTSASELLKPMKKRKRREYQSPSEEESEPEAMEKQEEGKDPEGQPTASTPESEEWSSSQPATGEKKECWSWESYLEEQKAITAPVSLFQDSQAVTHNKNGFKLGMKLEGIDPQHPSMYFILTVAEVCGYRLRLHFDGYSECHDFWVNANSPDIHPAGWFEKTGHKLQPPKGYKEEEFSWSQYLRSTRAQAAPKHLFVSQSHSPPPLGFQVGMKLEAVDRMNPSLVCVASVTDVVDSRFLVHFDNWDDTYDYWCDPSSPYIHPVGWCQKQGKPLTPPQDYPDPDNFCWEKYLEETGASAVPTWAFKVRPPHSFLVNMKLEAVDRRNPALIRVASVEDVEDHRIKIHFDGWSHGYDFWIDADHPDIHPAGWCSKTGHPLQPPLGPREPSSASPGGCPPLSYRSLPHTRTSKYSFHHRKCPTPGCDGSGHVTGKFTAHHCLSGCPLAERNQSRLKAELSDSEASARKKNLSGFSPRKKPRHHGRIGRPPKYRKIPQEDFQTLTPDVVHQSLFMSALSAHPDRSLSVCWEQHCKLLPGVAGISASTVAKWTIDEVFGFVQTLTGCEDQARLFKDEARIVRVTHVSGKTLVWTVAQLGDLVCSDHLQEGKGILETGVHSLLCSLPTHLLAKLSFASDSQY
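L3MBTL1 50 nM + b-AHA-H3(1-15)K9me1 75 nM, 30 min RT; compound added, 30 min RT; streptavidin donor/Ni-chelate acceptor beads 10 ug/mL each final, 30 min RT dark; AlphaScreen read.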
HP1b chromo inh = HTS for Inhibitors of HP1-beta Chromodomain Interactions with Methylated Histone Tails. Chromobox protein homolog 1 (Homo sapiens), P83916. 0.56% of 390,000 active. AlphaScreen HP1-beta / biotin-H3K9me3 peptide binding. AID 540317, 2011. Potency, µM (doses to about 114 µM), for the others: top-dose activity change, negative = inhibition, actives largely listed as inhibitors; note: potency is the fitted concentration of half-maximal effect; nearly all actives have a fitted effect of over 70% in size
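Compound inhibition of the preformed complex between 50 nM HP1-beta and 50 nM biotinylated H3K9me3 peptide was read by AlphaScreen. Buffer was PBS pH 7.4 with 0.01% Tween-20. Incubations ran 30 min at room temperature, with 10 ug/mL donor/acceptor beads.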
G9a inh = qHTS Assay for Inhibitors of Histone Lysine Methyltransferase G9a. G9a H3K9 monomethylation, AlphaScreen, 2 h. Potency, µM (titrated, usually from 102 µM), without a hit: at the highest dose activity, negative = inhibition, usual class: inhibitors. 8.8% of 350,000 active. AID 504332, 2011; note: potency is the fitted concentration of half-maximal effect; % is set by controls: 0 for no effect and ±100 for the full control effect; nearly all actives have a fitted effect of over 75% in size
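AlphaScreen detection with an anti-monomethyl H3K9 antibody quantified product after a 2 h room-temperature reaction containing 500 nM biotinylated H3K9 peptide, 20 µM SAM and 20 nM enzyme, which had been preincubated 15 min with compound.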
BAZ2B inh = qHTS Assay for Inhibitors of BAZ2B; Potency, µM (highest dose often 114 µM), for inactives: top-dose activity change, negative = inhibition, most hits filed as inhibitors; Bromodomain adjacent to zinc finger domain protein 2B (Homo sapiens), Q9UIF8; 4.4% of 360,000 active; AlphaScreen BAZ2B-H3K14Ac peptide displacement; note: potency is the fitted concentration of half-maximal effect; % is set by controls: 0 for no effect and ±100 for the full control effect; nearly all actives have a fitted effect of over 60% in size
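AlphaScreen displacement of biotin-H3(5-23)K14Ac peptide (50 nM final) from BAZ2B (50 nM final) in PBS pH 7.4, 0.01% Tween-20; complex preformed 30 min RT, then compounds (top 110 uM) 30 min RT, beads 20 min dark.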
Sfp inh = qHTS Assay for Inhibitors of Bacillus subtilis Sfp phosphopantetheinyl transferase (PPTase). 4'-phosphopantetheinyl transferase ffp (Bacillus subtilis), Q9F4F7. Biochemical Sfp PPTase activity, qHTS. Potency, µM, inactives show largest response in the series, negative = inhibition, usual class: inhibitors. 3.5% of 310,000 active. AID 1490, 2009;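 note: the enzyme is Sfp with the accession as filed and its product quenches rhodamine fluorescence; potency is the fitted concentration of half-maximal effect; 0% = enzyme reaction without inhibitor and -100% = no enzyme wells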
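Buffer: 50 mM Hepes-Na pH 7.6, 10 mM MgCl2, 0.01% Nonidet P-40, 0.01% BSA. Enzyme 15 nM, pre-exposed to compound 15 min; substrates then added and fluorescence change tracked over 30 min.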
Sfp inh conf = Confirmation qHTS Assay for Inhibitors of Bacillus subtilis Sfp phosphopantetheinyl transferase (PPTase); 79% of 380 active; Sfp PPTase enzymatic assay, qHTS titration; shares compounds with Sfp inh; Potency, µM (highest dose often 114 µM), for the others: at the highest dose activity change, negative = inhibition, usual class: inhibitors;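 note: potency is the fitted concentration of half-maximal effect; plate controls were uninhibited Sfp reaction for no effect and no enzyme control for full effect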
Sfp gel assay = Gel-Based Assay for Inhibitors of Bacillus subtilis Sfp phosphopantetheinyl transferase (PPTase) | 20% of 210 active | purified Sfp, gel-based phosphopantetheinylation read-out | Potency, µM, hits mostly inhibitors | shares compounds with Sfp inh;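 active = potency below 100 µM; inconclusive = dose-dependent response but potency above 100 µM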;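 note: band intensities scaled against SCH202676 control wells before curve fitting; potency is an IC50 for inhibitors of Sfp transfer activity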
Active calls of the source: *; i = inactive; ? = inconclusive; nt = no result shown; ! = not active in a repeat; [ ] = another dose, or the depositor's remark. Rows were chosen to be rich in hits. Some 12% of all compounds tested hit in one or more screens of this group. Unless noted, calls come from the whole dose curve; as a rule, active = well fitted curve in the direction sought with a large enough effect; inconclusive = small, poorly fitted or top-dose-only effect, or another doubt; inactive = no such curve, though single readings can be large; an effect the other way counts as inactive or inconclusive.

SMILES	JMJD2A Tudor	L3MBTL1 block	HP1b chromo inh	G9a inh	BAZ2B inh	Sfp inh	Sfp inh conf	Sfp gel assay
CCCN(CCC)C(=O)C1CCN(c2cc(C)nc3c(-c4ccc(Cl)cc4)c(C)nn23)CC1	31%	nt	95%	24%[59 µM]	14%	nt	nt	nt
COc1ccc2c(Sc3ccccc3)c(C(=O)NCc3ccc(OC(C)C)cc3)[nH]c2c1	-16%	nt	59%	-39%[59 µM]	9%	nt	nt	nt
COc1cc(NCc2ccc3nc(N)nc(N)c3c2C)cc(OC)c1OC	nt	nt	nt	10µM*	nt	32µM*	37µM*	nt
c1csc(-c2nc3ccccc3s2)c1	9%	37%	29%	20µM*	45%	35µM*	47µM*	?
CC(C)(C)c1ccc(COC(=O)Nc2ccc(F)cc2)cc1	11%	30%	26%	-11%[59 µM]	27%	14%	nt	nt
C[C@@H](NCCCc1cccc(C(F)(F)F)c1)c1cccc2ccccc12	nt	nt	nt	?	nt	79µM*	24µM*	nt
COc1ccccc1-c1noc(-c2ccc(NC3CCCC3)c([N+](=O)[O-])c2)n1	-6%	nt	44%	-2%[59 µM]	0%	nt	nt	nt
CN(C)CCCN1c2ccccc2CCc2ccc(Cl)cc21	-29%	-2%	26%	8%[21.5 µM]	?	56µM*!	?	i
CN(CCCN1c2ccccc2CCc2ccccc21)CC(=O)c1ccc(Cl)cc1	nt	nt	nt	?	nt	50µM*	37µM*	i
CN(C)CCCNC(=O)c1ccc(-c2nc(-c3ccc(Cl)cc3)cs2)cc1	-31%	0%	-2%	?	-35%	25µM*	59µM*	i
O=C(CC(Nc1ccccc1)C(=O)O)c1ccccc1 (stereo not drawn)	-15%	-4%	38%	?	-31%	16µM*	42µM*	i
O=C(Nc1cccc2ccccc12)C(=O)C1C(=O)Nc2ccccc21 (stereo not drawn)	-7%[11.4 µM]	nt	30%	nt	?	4%	nt	nt
CC(C)(C)c1ccc(C(=O)CCCN2CCC(OC(c3ccccc3)c3ccccc3)CC2)cc1	nt	nt	nt	3%[59 µM]	nt	50µM*	47µM*	i
COCCNC(=O)c1onc(CSc2ccc(Cl)cc2)c1C(=O)O	-10%	6%	34%	0%[0.501 µM]	-32%	12%	nt	nt
C[C@](N)(Cc1ccc(O)c(O)c1)C(=O)O	20µM*	?	?	0.45µM*!	16µM*	13µM*	21µM*	i
CCCOc1cccc(C2c3c(oc4ccc(F)cc4c3=O)C(=O)N2c2nc(C)c(C(C)=O)s2)c1 (stereo not drawn)	-10%	nt	15%	-4%[59 µM]	-4%	nt	nt	nt
N#C/C(=C/c1ccc(N2CCCCCC2)o1)c1cccc(F)c1	40µM*	nt	?	?	?	0.56µM*	21µM*	?
CC1=C(C)C[C@@]23CCCN2C(=O)CCC[C@H]3C1	nt	nt	nt	21%[135 µM]	nt	-3%	nt	nt
CN(C)c1ccc(CNc2nc3ccccc3s2)cc1	nt	-1%	nt	-8%	-7%	11%	nt	nt
